Test results taken from PubChem BioAssay.
Several values for one entry are separate records, joined by “and”; a condition that tells them apart may be missing. Equal values may be shown once. Activity calls are given as the source filed them.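 Rule for the calls, unless noted: active = thallium flux through the channel raised or lowered by more than 3 SD from vehicle-only wells, actives on both sides; inactive = the rest.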

What was measured:
[1] = system: Hepatitis C virus NS3 helicase; experiment: blockers of NS3h binding to DNA – biochemical, fluorescence polarization, NIH Clinical Collection, primary screen (AID 743270; call rule not given here); conditions: NS3 helicase binding to Cy5-dT15 DNA, stronger effect = higher value, concentration not given here
[2] = biological target: Single-stranded DNA-binding protein (Escherichia coli (strain K12)) (UniProt P0AGE0); experiment: SSB-ssDNA binding inhibitors – biochemical, fluorescence polarization, NIH Clinical Collection, counter-screen for HCV NS3 helicase inhibitor project (AID 743271; in the data active = inhibition above about 28%); conditions: E. coli SSB-DNA binding, stronger effect = higher value, concentration not given here
[3] = compounds distorting NS3 helicase fluorescence signal – biochemical, NIH Clinical Collection, artefact control for HCV NS3 helicase inhibitor project (AID 743272; call rule not given here;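 note: HCV NS3 helicase with a Cy5 labelled single stranded DNA probe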); conditions: fluorescence interference counterscreen, HCV NS3 helicase assay; stronger effect = lower value
[4] = Wnt pathway potentiators raising nuclear beta-catenin – imaging, WNT3A-conditioned medium, mouse C2C12, NPC library, primary screen (AID 1117326; in the data active = nuclear beta-catenin stimulation mostly above about 4.2%, no sharp cut-off; inactive = mostly below about 10%); conditions: stronger effect = higher value
[5] = stimulators of insulin release from INS-1E, primary screen, cell-based, 5 mM glucose, NPC library (AID 1117329;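 active = compound raises insulin release from rat beta cells at 5 mM glucose, no numeric limit stated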); conditions: rat INS-1E insulin secretion, at 10 µM, stronger effect = higher value
[6] = growth inhibition of GSK3B-pretreated HCT116 cells – cell-based, CellTiter-Glo, 0.2 to 20 µM (AID 1117336;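 active = compounds lowering colon cancer cell viability after pretreatment blocking the GSK3B kinase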); conditions: HCT116 viability after GSK3B inhibitor, at 20 µM, stronger effect = higher value
[7] = inhibition of endothelial tube formation, primary screen, imaging, VEGF stimulated, CD31 staining, tube area, NPC library (AID 1117340;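 active = compound that reduces growth-factor-driven endothelial tube area in a mixed cell culture, no cutoff stated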); conditions: VEGF-stimulated ADSC/ECFC co-culture, at 10 µM, stronger effect = higher value
[8] = GLP1 release stimulators, primary, NCI-H716, NPC library (AID 1117341;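 active = compound raises GLP1 secretion from the human gut endocrine cells, with no numeric limit stated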); conditions: NCI-H716 cells, at 10 µM, stronger effect = higher value
[9] = HCT116 colon cancer cell growth inhibition, primary screen, CellTiter-Glo luminescence, NPC library (AID 1117342;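 active = compounds that lower survival of HCT116 colon cancer cells in the luminescence readout, no numeric limit stated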); conditions: at 20 µM (top of the series)
[10] = reduced SW480 viability measured with CellTiter-Glo, NPC library, primary (AID 1117343;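 active = compounds that lower viability of the colon cancer cells in the luminescence readout, with no numeric limit stated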); conditions: CellTiter-Glo luminescence; at 20 µM (top of the series)
[11] = NPC library primary testing for decreased DLD-1 cell viability via CellTiter-Glo (AID 1117346;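 active = compounds that lower survival of DLD-1 colon cancer cells in the luminescence readout, no cutoff given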); conditions: DLD-1 viability, CellTiter-Glo luminescence; at 20 µM (top of the series)
[12] = biological target: 6-phosphogluconate dehydrogenase, decarboxylating (Homo sapiens) (UniProt P52209); experiment: inhibition of human phosphogluconate dehydrogenase – biochemical, recombinant enzyme, NADPH absorbance, primary screen (AID 1159550;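 active = at least 20% inhibition of 6-phosphogluconate dehydrogenase activity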); conditions: recombinant 6PGD, NADPH absorbance 341 nm; at 10 µM; stronger effect = higher value
[13] = EMT-state selective cytotoxicity in co-culture – imaging, PC-3E GFP, TEM4-18 mCherry, primary screen (AID 1345086;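 active = compounds killing one labelled cell type while sparing the other, by normalised counts and ratio limits, not self-fluorescent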;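 note: cells exposed to compound for 72 h before imaging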;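 for red/green cell ratio (normalised): normalised mesenchymal count divided by normalised epithelial count so high means epithelial killing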); conditions: PC-3E GFP / TEM4-18 mCherry co-culture, imaging cell counts, at 1 µM
[14] = MELAS cybrid and Rieske KO viability enhancers – cell-based, MELAS cybrids, Rieske KO mouse fibroblasts, CellTiter-Glo, primary screen (AID 1508586;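 active = mean z-score across replicates of 1.96 or higher in either the MELAS or the Rieske mutant cell line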;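 note: z relative to plate mean and SD of compound and empty wells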); conditions: low glucose
[15] = biological target: NAD(+) hydrolase SARM1 (Homo sapiens) (UniProt Q6SZW1); experiment: blocking NAD cleavage by SARM1 SAM-TIR – cell lysate, NAD-Glo luminescence (AID 1508614;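 active = compound whose remaining NAD level is above about 45 nM, limit read from the data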;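 note: higher remaining NAD means stronger inhibition of SARM1 NADase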); conditions: SAM-TIR HEK293T lysate NADase, at 1 µM, stronger effect = higher value
[16] = biological target: Mitogen-activated protein kinase 7 (Homo sapiens) (UniProt Q13164); experiment: Gal4-ERK5 driven luciferase induction – cell-based, HTS, primary screen (AID 1508626;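 active = luciferase signal above three times the same-plate solvent-only control wells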;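 note: luciferase driven by Gal4-ERK5 fusion binding five Gal4 sites before minimal TATA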); conditions: HeLa Gal4-ERK5 transactivation, 18 h, at 5 µM, stronger effect = higher value
F380Y = experiment: BK channel mutant inhibitors and activators – cell-based, U2OS BacMam, thallium flux, beta subunits, selectivity assay, profiling panel (AID 1259406); conditions: U2OS BacMam BK variants, at 30 µM;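 note: initial slope of Thallos dye fluorescence rise after thallium is added; log ratio against the mean of 0.3% DMSO vehicle wells on the same plate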
F380Y/beta2Delta = experiment: as above; conditions: U2OS BacMam BK variants, at 30 µM
[17] = biological target: Calcium-activated potassium channel subunit alpha-1 (Homo sapiens) + Leucine-rich repeat-containing protein 26 (Homo sapiens) (UniProt Q12791+Q2I0M4); experiment: as above; conditions: U2OS BacMam BK variants, F380Y/Slo1WT/gamma1, at 30 µM
[18] = viability loss with induced miR-34 in A549 – imaging, A549 dox-inducible miR-34, nuclei and caspase counts, primary screen (AID 1347080;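 active = compounds whose cell count with miR-34 switched on is under 0.7 times the count with it off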); conditions: A549 miR-34 inducible, Hoechst nuclei count, 48 h
[19] = stronger effect = lower value, cell number ratio, induced over uninduced
[20] = measured here: relative caspase fold change +Dox/-Dox
[21] = measured here: total cells with miR-34 induction, stronger effect = lower value
[22] = measured here: total cells without miR-34 induction

Chain of NAD(+) hydrolase SARM1 (Homo sapiens) (Q6SZW1 whole entry, looked up, the tested form may be a part): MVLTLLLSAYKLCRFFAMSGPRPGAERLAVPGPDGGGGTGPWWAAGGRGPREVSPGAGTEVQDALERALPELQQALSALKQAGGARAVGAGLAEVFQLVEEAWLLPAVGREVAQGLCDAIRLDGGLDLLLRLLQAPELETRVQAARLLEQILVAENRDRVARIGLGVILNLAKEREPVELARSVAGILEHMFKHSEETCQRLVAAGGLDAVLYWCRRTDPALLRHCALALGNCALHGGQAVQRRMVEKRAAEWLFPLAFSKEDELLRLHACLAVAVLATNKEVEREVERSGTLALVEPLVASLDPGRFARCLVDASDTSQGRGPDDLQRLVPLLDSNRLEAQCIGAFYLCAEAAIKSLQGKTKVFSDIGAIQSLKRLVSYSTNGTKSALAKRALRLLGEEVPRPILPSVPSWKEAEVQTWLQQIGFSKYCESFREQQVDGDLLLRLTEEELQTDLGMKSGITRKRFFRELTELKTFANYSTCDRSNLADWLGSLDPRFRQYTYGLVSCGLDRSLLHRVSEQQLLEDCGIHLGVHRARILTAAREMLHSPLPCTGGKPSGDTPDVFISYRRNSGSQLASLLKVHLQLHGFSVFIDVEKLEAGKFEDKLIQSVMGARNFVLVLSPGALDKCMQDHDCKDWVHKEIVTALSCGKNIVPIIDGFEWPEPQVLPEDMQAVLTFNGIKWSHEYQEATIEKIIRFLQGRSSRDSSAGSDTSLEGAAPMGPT
Chain of Mitogen-activated protein kinase 7 (Homo sapiens) (Q13164 whole entry, looked up, the tested form may be a part): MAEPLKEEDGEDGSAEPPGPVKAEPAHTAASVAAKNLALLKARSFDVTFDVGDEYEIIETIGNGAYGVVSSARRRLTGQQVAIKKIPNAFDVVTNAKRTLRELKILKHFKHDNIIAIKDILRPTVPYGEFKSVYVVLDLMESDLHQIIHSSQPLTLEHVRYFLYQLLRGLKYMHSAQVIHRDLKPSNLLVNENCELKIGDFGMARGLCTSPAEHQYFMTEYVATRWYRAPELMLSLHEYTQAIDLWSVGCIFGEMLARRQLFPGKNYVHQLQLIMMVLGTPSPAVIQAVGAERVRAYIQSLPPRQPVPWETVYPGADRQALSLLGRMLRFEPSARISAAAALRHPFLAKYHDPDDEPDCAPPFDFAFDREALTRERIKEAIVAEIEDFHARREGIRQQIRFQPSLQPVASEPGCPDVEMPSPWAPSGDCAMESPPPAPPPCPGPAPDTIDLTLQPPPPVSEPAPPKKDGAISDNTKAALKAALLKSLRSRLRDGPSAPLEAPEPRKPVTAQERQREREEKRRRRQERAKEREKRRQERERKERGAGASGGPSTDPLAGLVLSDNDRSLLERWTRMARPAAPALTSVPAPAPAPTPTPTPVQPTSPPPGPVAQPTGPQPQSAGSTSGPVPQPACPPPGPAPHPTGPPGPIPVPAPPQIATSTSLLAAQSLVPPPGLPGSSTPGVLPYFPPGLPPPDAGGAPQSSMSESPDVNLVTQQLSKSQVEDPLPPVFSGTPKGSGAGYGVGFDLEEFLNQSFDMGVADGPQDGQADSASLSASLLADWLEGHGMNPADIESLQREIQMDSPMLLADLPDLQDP
Chain of 6-phosphogluconate dehydrogenase, decarboxylating (Homo sapiens) (P52209 whole entry, looked up): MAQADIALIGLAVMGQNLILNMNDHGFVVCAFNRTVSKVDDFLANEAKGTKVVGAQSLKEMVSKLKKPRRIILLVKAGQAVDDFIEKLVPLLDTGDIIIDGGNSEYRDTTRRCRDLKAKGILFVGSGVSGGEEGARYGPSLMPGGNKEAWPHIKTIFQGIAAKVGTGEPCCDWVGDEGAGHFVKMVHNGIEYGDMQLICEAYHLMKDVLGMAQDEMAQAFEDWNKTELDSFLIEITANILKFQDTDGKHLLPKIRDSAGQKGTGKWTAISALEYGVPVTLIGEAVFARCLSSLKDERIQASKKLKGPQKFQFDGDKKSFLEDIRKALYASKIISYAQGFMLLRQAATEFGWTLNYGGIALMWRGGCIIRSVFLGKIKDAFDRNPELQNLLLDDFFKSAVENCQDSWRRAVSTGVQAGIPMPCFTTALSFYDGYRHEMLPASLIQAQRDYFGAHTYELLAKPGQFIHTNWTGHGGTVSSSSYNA
Chain of Calcium-activated potassium channel subunit alpha-1 (Homo sapiens) + Leucine-rich repeat-containing protein 26 (Homo sapiens) (Q2I0M4 whole entry, looked up, one chain of several): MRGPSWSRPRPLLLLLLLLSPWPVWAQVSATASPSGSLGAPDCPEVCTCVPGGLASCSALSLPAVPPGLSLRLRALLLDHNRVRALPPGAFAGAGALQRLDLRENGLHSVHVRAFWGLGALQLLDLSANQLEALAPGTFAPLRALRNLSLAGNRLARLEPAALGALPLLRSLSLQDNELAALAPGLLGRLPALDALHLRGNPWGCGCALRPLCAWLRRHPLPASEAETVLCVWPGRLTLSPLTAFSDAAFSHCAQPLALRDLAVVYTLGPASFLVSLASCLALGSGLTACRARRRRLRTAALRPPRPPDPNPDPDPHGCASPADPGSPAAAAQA

COc1ccc2cc(CCC(C)=O)ccc2c1
1.12: normalised cell number ([13]; measured here: epithelial PC-3E GFP cell survival)
1.27: normalised cell number ([13]; measured here: mesenchymal TEM4-18 mCherry cell survival)
active: viability decrease (inhibition) [11] -3.8% | log fold change Tl+ flux (F380Y) -0.158 | log fold change Tl+ flux (F380Y/beta2Delta) -0.0818
inactive: inhibition [1] -1.36% | inhibition [2] 1.05% | fluorescence ratio [3] 0.99 | nuclear beta-catenin stimulation ([4]; at 10 µM) 5.3% | insulin secretion stimulation [5] 1.5% | viability decrease [6] -7.2% | tube area decrease [7] -5.2% | GLP1 secretion stimulation [8] 0.4% | inhibition of viability [9] -6.2% | viability decrease (inhibition) [10] 4.5% | inhibition [12] -24.5% | red/green cell ratio (normalised) ([13]; actives lie on both sides, counts scaled to control wells, 1 = unselective) 1.14 | z-score ([14]; MELAS cybrid survival, CellTiter-Glo 48 h, stronger effect = higher value) -0.0447 and 0.0297 and 0.548 | remaining NAD [15] 10 nM | luciferase signal [16] 92 AU | log fold change Tl+ flux [17] -0.0634
3.7%: nuclear beta-catenin stimulation ([4]; stimulation, at 2 µM)
-0.132 and -0.0567 and -0.121: z-score ([14]; Rieske KO mouse fibroblast survival, CellTiter-Glo 72 h)

CC1=C(C(=O)O)N2C(=O)[C@@H](NC(=O)[C@H](N)c3ccccc3)[C@H]2SC1
0.2%: nuclear beta-catenin stimulation ([4]; stimulation, at 2 µM)
1.36: fold change [18, 20]
active: GLP1 secretion stimulation [8] 22.8%
10900: cell count [18, 22]
inactive: inhibition [1] 8.32% | inhibition [2] 8.37% | fluorescence ratio [3] 0.97 | nuclear beta-catenin stimulation ([4]; at 10 µM) 3.8% | insulin secretion stimulation [5] -0.9% | viability decrease [6] 7.2% | tube area decrease [7] -2.6% | inhibition of viability [9] 24.3% | viability decrease (inhibition) [10] 44.6% | viability decrease (inhibition) [11] 11.8% | inhibition [12] 8.67% | fold change [18, 19] 0.846 | remaining NAD [15] 10 nM | luciferase signal [16] 40 AU | log fold change Tl+ flux (F380Y) -0.036 | log fold change Tl+ flux (F380Y/beta2Delta) -0.0767 | log fold change Tl+ flux [17] -0.0298
9200: cell count [18, 21]

O[C@@H](c1cc(C(F)(F)F)nc2c(C(F)(F)F)cccc12)[C@H]1CCCCN1
950: cell count [18, 21]
3.3%: nuclear beta-catenin stimulation ([4]; stimulation, at 2 µM)
0.276: fold change [18, 20]
inactive: inhibition [1] -7.73% | inhibition [2] -2% | fluorescence ratio [3] 0.96 | insulin secretion stimulation [5] 6.3% | GLP1 secretion stimulation [8] -1.8% | inhibition [12] 5.27% | fold change [18, 19] 1.59 | remaining NAD [15] 10 nM | luciferase signal [16] 64 AU
597: cell count [18, 22]
active: nuclear beta-catenin stimulation ([4]; at 10 µM) 45% | viability decrease [6] 99.1% | tube area decrease [7] 108% | inhibition of viability [9] 99% | viability decrease (inhibition) [10] 102% | viability decrease (inhibition) [11] 101% | log fold change Tl+ flux (F380Y) 0.333 | log fold change Tl+ flux (F380Y/beta2Delta) 0.541 | log fold change Tl+ flux [17] 0.167
